Results on 40 compounds are retold here after PubChem BioAssay AID651692 (Broad Institute, 2012).

SMILES strings stand for the structures. Potency and affinity values are given separately. Unmarked numbers belong to inactive results.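 How the source made its calls: active means fitted half-maximal concentration for loss of cell signal no higher than twice the top valid tested concentration; inconclusive means flat curve at 30 to 70% inhibition, or poor fit; inactive means flat within 30%, signal rise, or potency above limit.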

This experiment can be described thus: MDA-MB-231 cell growth inhibition, dose response, cytotoxicity control for RAD54 inhibitor project, CellTiter-Glo luminescence, cherry-pick (AID 651692).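 Further: 0% = median of sample compound wells and -100% = staurosporine control wells; more negative values mean stronger loss of viable cell signal.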 The following applies: MDA-MB-231 viability, 24 h; series mostly up to 26 µM; activity change, negative = growth inhibition: at the top concentration. For orientation: In ATP-based viability assays light output follows the ATP content of the culture.
Turning to `Cc1cc(C)c2c(N)c3ccccc3nc2n1`, the “activity change, negative = growth inhibition” value was -22.3%. Consider `OCCCNc1c2ccccc2nc2ccccc12`, for which the “activity change, negative = growth inhibition” value is 1.17%. Under `CCN(CC)CCN(C(=O)c1ccc2ncsc2c1)c1nc2cc3c(cc2s1)OCO3` stands -2.56%. Next, `CC(=O)Nc1sc2c(c1-c1nc3ccccc3s1)CN(C(C)C)CC2`: -13.2% [at 8 µM]; `CCn1cc(C(=O)NCCN(C)C)c(=O)c2cc(F)c(N3CCN(C)CC3)cc21`: -6.57%; `O=c1c2ccccc2oc2ccc(NCCCN3CCOCC3)cc12`: 9.85%. Next, `CN(C)CCCN(C(=O)CCOc1ccccc1)c1nc2ccc(F)cc2s1`: 0.41%.

For `CCOC(=O)C1C(=O)NC(N2CCN(c3ccccc3)CC2)=NC1c1ccco1` (stereo not given), the “activity change, negative = growth inhibition” value is -0.077%. As for `CN(C)CCNC(=O)c1c(NC(=O)c2ccccc2)sc2c1CCCC2`, the “activity change, negative = growth inhibition” value was 0.703%. Next, `Nc1c(C(=O)NCCN2CCOCC2)c2nc3ccccc3nc2n1-c1ccc2c(c1)OCO2`: -0.672%; `Cn1nc(-c2ccccc2)cc1NS(=O)(=O)c1ccc(C#N)cc1`: 1.14%; `CN(C)CCCNc1nc(-c2ccccc2)nc2ccccc12`: 4.91%. Under `CCN1CCc2c(sc(NC(=O)c3ccc(C(=O)c4ccccc4)cc3)c2C(N)=O)C1` stands -14.2%; under `CN1CCN(c2nc(-c3cccnc3)nc3ccccc23)CC1`, 4.66%; under `CCN1CCN(c2cc(C)c3cc(NC(=S)N4CC(C)CC(C)C4)ccc3n2)CC1` (stereo not given), -2.48%. Under `COc1cc2[nH]c3c(=O)n(CCN(C(C)C)C(C)C)cnc3c2cc1OC` stands 14%. Consider `CN1CCN(c2ncnc3c2[nH]c2ccc(F)cc23)CC1`, for which the “activity change, negative = growth inhibition” value is 7.02%. Next, `COc1ccccc1C1=NOC(Cn2c(NCCCO)nc3c2c(=O)n(C)c(=O)n3C)C1` (stereo not given): 3.77%; `N=c1n(CCN2CCCCC2)c2ccccc2n1CC(=O)c1cccc([N+](=O)[O-])c1`: -13.2%. Under `CCCCN(C)CCNC(=S)Nc1ccc2nc(N3CCN(CC)CC3)cc(C)c2c1` stands 1.91%; under `COc1cc(NC(=O)c2cccnc2Sc2ccc(C)c(C)c2)cc(OC)c1OC`, 8.68%; under `COc1ccc2oc3cc(NCCN(C)C)ccc3c(=O)c2c1`, 4.37%.

With `Cn1c(C(=O)NCCN2CCCCCC2)cc2c(=O)n(C)c3ccccc3c21`, the “activity change, negative = growth inhibition” value is 1.73%. Next, `CCN(CC)CCNC(=O)c1cc2c(-c3ccc(Cl)cc3)nn(C)c2s1`: -19.8%; `CCCN(CCC)CCCNC(=O)c1cc2c(-c3ccc(OC)c(OC)c3)nn(C)c2s1`: 6.76%.

Regarding `CN(C)CCc1cc2c(c3c1ccc1ccccc13)OCO2`, the “activity change, negative = growth inhibition” value was -11%.

On to `Cc1cc2ccc3ccccc3c2cc1CN(C)C`, for which the “activity change, negative = growth inhibition” value was -5.15%. Next, `Oc1ccc(Nc2ccnc3cc(Cl)ccc23)cc1`: -1.5%; `CCOC(=O)c1c(CN2CCCCC2)n(C)c2cc(Br)c(OC)cc12`: 7.42%. Next, `Cc1ccc2nc(C)cc(Nc3ccc4c(c3)OCCO4)c2c1`: -16.2%; `CC(C)OCC(O)CN1CCN(CCN2C(=O)c3cccc4cccc(c34)C2=O)CC1` (stereo not given): 1.81%.

Consider `Cc1c(OCC(=O)NC2CC(C)(C)NC(C)(C)C2)ccc2c1oc(=O)c1ccccc12`, for which the “activity change, negative = growth inhibition” value was 0.065%. Turning to `COc1ccc2nc(C)cc(Nc3ccc(C)cc3)c2c1`, the “activity change, negative = growth inhibition” value was 3.03%.

Consider `O=c1cc(CSc2n[nH]c(=O)n2C2CC2)c2ccc(O)cc2o1`, for which the “activity change, negative = growth inhibition” value is 2.63%. Take `COc1cc2c(C#N)c(N3CCN(C)CC3)nc(N)c2c(N)n1`: the “activity change, negative = growth inhibition” value was 1.49%.

Turning to `c1ccc(-c2cc(NCCN3CCCCC3)c3ccccc3n2)cc1`, the “activity change, negative = growth inhibition” value was -16.1%. Next, `COC(=O)C1=C(C)Nc2nc3ccccc3n2C1c1ccccc1F` (stereo not given): -6.64%; `COc1ccccc1C(=O)C(O)c1ccccc1OC` (stereo not given): 2.24%. As to `CCOC(=O)c1cnc2c(ccc3ccccc32)c1NCCCN(C)C`, the “activity change, negative = growth inhibition” value was 5.51%. Under `CCCCN(CC)CCNC(=O)c1cc2c(=O)n(C)c3ccccc3c2n1C` stands -11.7%.
